The panel holds about 79,000 compounds, 15% with a hit somewhere; the sample as a whole holds those more often. Activity calls are given as the source filed them. Rule as the data show it: active = growth inhibition above about 70%; inactive = the rest.
Experiments:
[1] = NCI Yeast Anticancer Drug Screen. Data for the rad52 strain (AID 147);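 also: 0% = growth of vehicle-treated control cultures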; conditions: S. cerevisiae rad52 mutant growth inhibition, stronger effect = higher value
In short: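 Inhibition of yeast growth, referenced to vehicle controls, was the measured output for a strain with defective DNA damage repair.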

[2] = NCI Yeast Anticancer Drug Screen. Data for the wt1 strain (AID 149);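 also: 0% = growth of vehicle-treated wt1 cultures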; conditions: S. cerevisiae wt1 strain (SPY 50644) growth inhibition, stronger effect = higher value
In short: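 Growth inhibition read against vehicle controls after compound exposure of the wt1 yeast strain.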

[3] = NCI Yeast Anticancer Drug Screen. Data for the rad50EPP+ strain (AID 151);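 also: 0% = growth of vehicle-treated control cultures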; conditions: S. cerevisiae rad50 mutant strain, stronger effect = higher value
In short: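 Genetically defined yeast (rad50EPP+, DNA damage repair alteration) is grown with compound, and inhibition of growth is expressed relative to vehicle-treated controls.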

[4] = NCI Yeast Anticancer Drug Screen. Data for the mgt1 strain (AID 153); conditions: S. cerevisiae mgt1 mutant growth inhibition, stronger effect = higher value
In short: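 In the mgt1 strain, test compounds were added and growth inhibition was determined relative to vehicle-treated controls.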

[5] = NCI Yeast Anticancer Drug Screen. Data for the rad50 strain (AID 155);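 also: 0% = growth of vehicle-only cultures of the same strain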; conditions: S. cerevisiae rad50 strain growth inhibition, stronger effect = higher value
In short: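 Readout: growth inhibition relative to vehicle-treated cultures. Compound exposure was carried out in a genetically defined yeast strain deficient in DNA damage repair.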

[6] = NCI Yeast Anticancer Drug Screen. Data for the mec2-1 strain (AID 157); conditions: S. cerevisiae mec2-1 strain, stronger effect = higher value
In short: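 Each compound was tested on mec2-1 yeast, a strain altered in DNA damage repair or cell cycle control. Growth inhibition is reported relative to vehicle.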

[7] = NCI Yeast Anticancer Drug Screen. Data for the rad14 strain (AID 159);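 also: 0% = growth of vehicle-treated control cultures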; conditions: S. cerevisiae rad14 strain growth inhibition, stronger effect = higher value
In short: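 Growth inhibition vs vehicle controls; genetically altered yeast strain (DNA damage repair defect) treated with test compounds.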

[8] = NCI Yeast Anticancer Drug Screen. Data for the sgs1 mgt1 strain (AID 161);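 also: 0% = growth of cultures given vehicle only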; conditions: S. cerevisiae sgs1 mgt1 strain, stronger effect = higher value
In short: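 Mutant yeast exposed to compound; growth scored against vehicle-only wells.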

[9] = NCI Yeast Anticancer Drug Screen. Data for the CLN2oe strain (AID 163);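 also: 0% = growth of vehicle-only control cultures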; conditions: S. cerevisiae CLN2oe strain, stronger effect = higher value
In short: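 First, the altered yeast strain was treated with each compound; second, its growth was measured; finally, inhibition was derived by comparison with vehicle controls.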

[10] = NCI Yeast Anticancer Drug Screen. Data for the cln2 rad14 strain (AID 165);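 also: 0% = growth equal to vehicle treated cultures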; conditions: S. cerevisiae cln2 rad14 strain, stronger effect = higher value
In short: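 Test compounds were added to cln2 rad14 yeast cultures; inhibition of growth was then determined by comparison with vehicle treatment.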

[11] = NCI Yeast Anticancer Drug Screen. Data for the bub3 strain (AID 167); conditions: S. cerevisiae bub3 mutant strain, stronger effect = higher value
In short: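 Readout: yeast growth inhibition, expressed relative to vehicle-only wells. The test organism is a mutant strain from a panel with lesions in DNA repair or checkpoint genes.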

[12] = NCI Yeast Anticancer Drug Screen. Data for the wt2 strain (AID 169);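 also: 0% = growth of vehicle-treated yeast cultures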; conditions: S. cerevisiae wt2 strain growth inhibition, stronger effect = higher value
In short: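 The panel's yeast strains carry defined changes in DNA repair or cell cycle genes. Each strain is grown with compound, and growth loss is scored relative to vehicle.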

[13] = NCI Yeast Anticancer Drug Screen. Data for the mlh1 strain (AID 171);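 also: 0% = growth of vehicle-treated control cultures of the same strain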; conditions: S. cerevisiae mlh1 strain growth inhibition, stronger effect = higher value
In short: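 Inhibition values reflect reduced yeast growth in the presence of compound, referenced to vehicle controls, using a strain chosen for its alteration in DNA repair or cell cycle control.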

[14] = NCI Yeast Anticancer Drug Screen. Data for the sgs1 strain (AID 173);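 also: 0% = growth of vehicle-only control cultures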; conditions: S. cerevisiae sgs1 mutant, stronger effect = higher value
In short: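 Vehicle-treated cultures served as reference for growth inhibition of a yeast strain altered in DNA damage repair or cell cycle control after compound exposure.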

[15] = NCI Yeast Anticancer Drug Screen. Data for the mlh1 rad18 strain (AID 175); conditions: S. cerevisiae mlh1 rad18 strain growth inhibition, stronger effect = higher value
In short: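 Inhibition values reflect reduced growth of mutant yeast versus vehicle-treated controls following compound exposure; the mutations affect DNA damage repair.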

[16] = NCI Yeast Anticancer Drug Screen. Data for the rad18 strain (AID 177); conditions: S. cerevisiae rad18 mutant growth inhibition, stronger effect = higher value
In short: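 Steps: expose repair-mutant yeast to compound; measure growth; express as inhibition relative to vehicle control.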

[17] = at 5.0 µM (retest, dose inferred, filed as 0.5)
[18] = at 50.0 µM (retest, dose inferred, filed as 5.0)

Measured: growth inhibition

CC(Cc1ccccc1)N(C)Cc1nc(C2CCC([N+](=O)[O-])O2)no1 (stereo unspecified)
inactive: [1]; at 1.2 µM 6% | [1]; at 3.7 µM 14% | [1]; at 11.0 µM 22% | [1]; at 33.0 µM 53% | [2]; at 1.2 µM -1% | [2]; at 3.7 µM 0% | [2]; at 11.0 µM 2% | [2]; at 33.0 µM 3% | [2]; at 100.0 µM 8% | [3]; at 1.2 µM 5% | [3]; at 3.7 µM 14% | [3]; at 11.0 µM 27% | [3]; at 33.0 µM 44% | [3]; at 100.0 µM 42% | [4]; at 1.2 µM 1% | [4]; at 3.7 µM -1% | [4]; at 11.0 µM 13% | [4]; at 33.0 µM 25% | [4]; at 100.0 µM 49% | [5]; at 1.2 µM 4% | [5]; at 3.7 µM 10% | [5]; [17] 17% | [5]; at 11.0 µM 10% | [5]; at 33.0 µM 46% | [6]; at 1.2 µM 4% | [6]; at 3.7 µM 2% | [6]; [17] 18% | [6]; at 11.0 µM 4% | [6]; at 33.0 µM 17% | [6]; at 50.0 µM 66% | [6]; at 100.0 µM 33% | [7]; at 1.2 µM 5% | [7]; at 3.7 µM 14% | [7]; at 11.0 µM 45% | [8]; [17] 35% | [9]; at 1.2 µM -1% | [9]; at 3.7 µM 1% | [9]; at 11.0 µM 8% | [9]; at 33.0 µM 48% | [10]; [17] 5% | [11]; at 1.2 µM 0% | [11]; at 3.7 µM 9% | [11]; [17] -16% | [11]; at 11.0 µM 20% | [11]; at 33.0 µM 54% | [12]; at 1.2 µM 0% | [12]; at 3.7 µM 3% | [12]; at 11.0 µM 9% | [12]; at 33.0 µM 27% | [12]; at 100.0 µM 34% | [13]; at 1.2 µM -1% | [13]; at 3.7 µM -3% | [13]; at 11.0 µM 2% | [13]; at 33.0 µM 14% | [13]; at 100.0 µM 17% | [14]; at 1.2 µM -26% | [14]; at 3.7 µM 5% | [14]; at 11.0 µM 20% | [14]; at 33.0 µM 50% | [14]; at 100.0 µM 67% | [15]; [17] 47% | [16]; at 1.2 µM 14% | [16]; at 3.7 µM 36% | [16]; at 11.0 µM 69%
active: [1]; at 100.0 µM 84% | [5]; [18] 95% | [5]; at 50.0 µM 84.7% | [5]; at 100.0 µM 81% | [6]; [18] 98% | [7]; at 33.0 µM 70% | [7]; at 100.0 µM 93% | [8]; [18] 99% | [8]; at 50.0 µM 85.3% | [9]; at 100.0 µM 93% | [10]; [18] 94% | [10]; at 50.0 µM 88% | [11]; [18] 100% | [11]; at 50.0 µM 90% | [11]; at 100.0 µM 79% | [15]; [18] 97% | [15]; at 50.0 µM 80.2% | [16]; at 33.0 µM 86% | [16]; at 100.0 µM 95%

CN(CCc1ccc(Br)cc1)CCN1CCCCC1
active: [1]; at 33.0 µM 81% | [1]; at 100.0 µM 98% | [2]; at 100.0 µM 97% | [4]; at 11.0 µM 70% | [4]; at 33.0 µM 94% | [4]; at 100.0 µM 99% | [5]; at 33.0 µM 91% | [5]; [18] 74% | [5]; at 50.0 µM 78.3% | [5]; at 100.0 µM 98% | [6]; at 33.0 µM 74% | [6]; [18] 73% | [6]; at 50.0 µM 86.7% | [6]; at 100.0 µM 99% | [7]; at 33.0 µM 97% | [7]; at 100.0 µM 98% | [8]; [18] 86% | [8]; at 50.0 µM 92.5% | [9]; at 33.0 µM 78% | [9]; at 100.0 µM 98% | [10]; [18] 88% | [10]; at 50.0 µM 83.2% | [11]; at 33.0 µM 94% | [11]; [18] 88% | [11]; at 50.0 µM 91% | [11]; at 100.0 µM 98% | [12]; at 33.0 µM 93% | [12]; at 100.0 µM 99% | [13]; at 33.0 µM 82% | [13]; at 100.0 µM 99% | [14]; at 33.0 µM 96% | [14]; at 100.0 µM 99% | [15]; [18] 86% | [15]; at 50.0 µM 92.5%
inactive: [1]; at 1.2 µM 19% | [1]; at 3.7 µM 26% | [1]; at 11.0 µM 51% | [2]; at 1.2 µM 8% | [2]; at 3.7 µM 16% | [2]; at 11.0 µM 20% | [2]; at 33.0 µM 60% | [3]; at 1.2 µM -1% | [3]; at 3.7 µM 0% | [3]; at 11.0 µM -1% | [3]; at 33.0 µM 0% | [3]; at 100.0 µM 6% | [4]; at 1.2 µM 7% | [4]; at 3.7 µM 20% | [5]; at 1.2 µM 15% | [5]; at 3.7 µM 18% | [5]; [17] 9% | [5]; at 11.0 µM 38% | [6]; at 1.2 µM 17% | [6]; at 3.7 µM 24% | [6]; [17] 13% | [6]; at 11.0 µM 35% | [7]; at 1.2 µM 31% | [7]; at 3.7 µM 49% | [7]; at 11.0 µM 68% | [8]; [17] 30% | [9]; at 1.2 µM 15% | [9]; at 3.7 µM 26% | [9]; at 11.0 µM 46% | [10]; [17] 55% | [11]; at 1.2 µM 20% | [11]; at 3.7 µM 29% | [11]; [17] 20% | [11]; at 11.0 µM 60% | [12]; at 1.2 µM 8% | [12]; at 3.7 µM 23% | [12]; at 11.0 µM 47% | [13]; at 1.2 µM 11% | [13]; at 3.7 µM 22% | [13]; at 11.0 µM 41% | [14]; at 1.2 µM 16% | [14]; at 3.7 µM 41% | [14]; at 11.0 µM 65% | [15]; [17] 6%

Reference: PubChem BioAssay (NCI)
